Source: the supplement of paper PMC10849652
About 7,900 targets were measured; listed, in parts, are those with a hit and a random draw of the rest. About 0.6% of all pairs of compound and target were hits.

Tests used:
Assay in all cases: log2 fold change, soluble protein after heating vs DMSO (PISA); higher = thermal stabilisation; K562 cells, 10 uM, 30 min; active = over 0.2 and 3.5 SD of the protein, either way, in both replicates (recomputed)
[1] = compound: CS(=O)(=O)c1ccc(-c2cnc(N)c(C(=O)Nc3ccccc3)n2)cc1
In short: (§1)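 K562 cells at 2×10^6 cells/mL were exposed to 10 μM compound for 30 min, then aliquots were heated for 3 min across 48°C-58°C, pooled, and extracted in PBS containing 0.5% NP-40 at 4°C. The supernatant after 21,000xg for 90 min was taken as soluble protein and measured by TMTpro 16plex LC-MS/MS with channel sums equalised. Thermal stability is reported relative to control samples, with values from duplicates. Fold changes are given on a log2 scale.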

crizotinib = compound: C[C@@H](Oc1cc(-c2cnn(C3CCNCC3)c2)cnc1N)c1c(Cl)ccc(F)c1Cl [crizotinib]
In short: as §1

[2] = compound: C[C@@H]1COCCN1C2=NC(=NC(=C2)C3(CC3)S(=O)(=O)C)C4=C5C=CNC5=CC=C4
In short: as §1

[3] = compound: C[C@H](C1=CC=C(C=C1)C(=O)NC2=C3C=CNC3=NC=C2)N
In short: as §1

duvelisib = compound: C[C@H](Nc1ncnc2nc[nH]c12)c1cc2cccc(Cl)c2c(=O)n1-c1ccccc1 [duvelisib]
In short: as §1

gandotinib = compound: Cc1cc(Nc2cc(CN3CCOCC3)c3nc(C)c(Cc4ccc(Cl)cc4F)n3n2)n[nH]1 [gandotinib]
In short: as §1

tozasertib = compound: Cc1cc(Nc2cc(N3CCN(C)CC3)nc(Sc3ccc(NC(=O)C4CC4)cc3)n2)n[nH]1 [tozasertib]
In short: as §1

[4] = compound: Cc1cc(SCc2sc(-c3ccc(C(F)(F)F)cc3)nc2C)ccc1OCC(=O)O
In short: as §1

doramapimod = compound: Cc1ccc(-n2nc(C(C)(C)C)cc2NC(=O)Nc2ccc(OCCN3CCOCC3)c3ccccc23)cc1 [doramapimod]
In short: as §1

ispinesib = compound: Cc1ccc(C(=O)N(CCCN)[C@@H](c2nc3cc(Cl)ccc3c(=O)n2Cc2ccccc2)C(C)C)cc1 [ispinesib]
In short: as §1

Measured: log2 fold change

LUC7L (UniProt Q9NQ29)
inactive: [1] -0.009 | crizotinib -0.028 | [2] -0.033 | [3] -0.001 | duvelisib -0.042 | gandotinib 0.199 | tozasertib 0.06 | [4] 0.033 | doramapimod 0.029 | ispinesib -0.007

LEMD2 (UniProt Q8NC56)
inactive: [1] -0.001 | [2] 0.084 | [3] -0.057 | duvelisib -0.016 | gandotinib -0.17 | tozasertib 0.008 | [4] 0.109 | doramapimod 0.079
active: crizotinib -0.286 | ispinesib -0.438

KHDRBS1 (UniProt Q07666)
inactive: [1] -0.091 | crizotinib -0.02 | [2] -0.06 | [3] -0.019 | duvelisib -0.017 | gandotinib 0.07 | tozasertib -0.015 | [4] 0.038 | doramapimod -0.027 | ispinesib 0.011

MDC1 (UniProt Q14676)
inactive: [1] -0.053 | crizotinib -0.109 | [2] 0.041 | [3] 0.107 | duvelisib -0.057 | gandotinib 0.423 | tozasertib -0.154 | [4] -0.031 | doramapimod 0.178 | ispinesib -0.217

MFGE8 (UniProt Q08431)
Chain of UniProt Q08431 (Q08431 whole entry, looked up): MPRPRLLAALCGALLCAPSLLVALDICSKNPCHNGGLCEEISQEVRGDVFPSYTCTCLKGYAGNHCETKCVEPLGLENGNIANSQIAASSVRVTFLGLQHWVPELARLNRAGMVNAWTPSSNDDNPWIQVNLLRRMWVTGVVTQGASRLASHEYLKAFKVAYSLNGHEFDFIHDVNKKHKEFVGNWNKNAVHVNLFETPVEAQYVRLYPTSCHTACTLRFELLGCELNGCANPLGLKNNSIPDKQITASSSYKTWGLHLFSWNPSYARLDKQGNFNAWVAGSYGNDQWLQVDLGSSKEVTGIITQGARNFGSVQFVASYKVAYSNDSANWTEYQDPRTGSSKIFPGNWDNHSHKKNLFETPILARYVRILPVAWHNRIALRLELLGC
inactive: [1] 0.063 | crizotinib 0.04 | [2] -0.129 | [3] 0.087 | duvelisib -0.052 | gandotinib -0.015 | tozasertib 0.085 | [4] 0.057 | doramapimod 0.046 | ispinesib -0.122

LMBR1 isoform 3 (UniProt Q8WVP7)
Chain of UniProt Q8WVP7 (Q8WVP7 whole entry, looked up): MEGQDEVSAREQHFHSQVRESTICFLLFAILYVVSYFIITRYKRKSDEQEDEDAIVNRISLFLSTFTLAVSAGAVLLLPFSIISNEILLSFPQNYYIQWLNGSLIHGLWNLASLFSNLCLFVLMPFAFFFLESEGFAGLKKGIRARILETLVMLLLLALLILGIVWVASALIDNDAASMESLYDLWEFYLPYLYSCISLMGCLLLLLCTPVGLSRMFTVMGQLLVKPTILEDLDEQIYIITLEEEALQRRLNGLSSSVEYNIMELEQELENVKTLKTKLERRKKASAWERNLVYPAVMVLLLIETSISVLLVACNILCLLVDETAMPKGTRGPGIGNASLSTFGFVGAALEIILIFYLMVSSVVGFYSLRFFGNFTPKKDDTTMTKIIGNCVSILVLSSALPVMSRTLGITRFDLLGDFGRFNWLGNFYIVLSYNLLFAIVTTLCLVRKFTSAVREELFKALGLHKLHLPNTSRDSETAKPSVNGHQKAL
inactive: [1] 0.086 | crizotinib -0.198 | [2] 0.019 | [3] -0.05 | duvelisib 0.095 | tozasertib 0.028 | [4] 0.04 | doramapimod 0.032 | ispinesib -0.477
active: gandotinib -0.812

IRF2BPL (UniProt Q9H1B7)
inactive: [1] -0.034 | crizotinib 0.133 | [2] 0.249 | [3] -0.005 | duvelisib 0.106 | gandotinib -0.041 | tozasertib 0.034 | [4] 0.066 | doramapimod -0.061 | ispinesib -0.083

MAGOHB (UniProt Q96A72)
Chain of UniProt Q96A72 (Q96A72 whole entry, looked up): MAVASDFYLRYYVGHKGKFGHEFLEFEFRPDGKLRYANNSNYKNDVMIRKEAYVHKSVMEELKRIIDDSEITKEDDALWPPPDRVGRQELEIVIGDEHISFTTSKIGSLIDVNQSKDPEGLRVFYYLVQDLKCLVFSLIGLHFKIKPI
active: crizotinib 0.324
inactive: [1] 0.005 | [2] 0.013 | [3] -0.131 | duvelisib 0.039 | gandotinib 0.084 | tozasertib 0.141 | [4] 0.05 | doramapimod -0.016 | ispinesib 0.076

IPO11 isoform 2 (UniProt Q9UI26)
Chain of UniProt Q9UI26 (Q9UI26 whole entry, looked up): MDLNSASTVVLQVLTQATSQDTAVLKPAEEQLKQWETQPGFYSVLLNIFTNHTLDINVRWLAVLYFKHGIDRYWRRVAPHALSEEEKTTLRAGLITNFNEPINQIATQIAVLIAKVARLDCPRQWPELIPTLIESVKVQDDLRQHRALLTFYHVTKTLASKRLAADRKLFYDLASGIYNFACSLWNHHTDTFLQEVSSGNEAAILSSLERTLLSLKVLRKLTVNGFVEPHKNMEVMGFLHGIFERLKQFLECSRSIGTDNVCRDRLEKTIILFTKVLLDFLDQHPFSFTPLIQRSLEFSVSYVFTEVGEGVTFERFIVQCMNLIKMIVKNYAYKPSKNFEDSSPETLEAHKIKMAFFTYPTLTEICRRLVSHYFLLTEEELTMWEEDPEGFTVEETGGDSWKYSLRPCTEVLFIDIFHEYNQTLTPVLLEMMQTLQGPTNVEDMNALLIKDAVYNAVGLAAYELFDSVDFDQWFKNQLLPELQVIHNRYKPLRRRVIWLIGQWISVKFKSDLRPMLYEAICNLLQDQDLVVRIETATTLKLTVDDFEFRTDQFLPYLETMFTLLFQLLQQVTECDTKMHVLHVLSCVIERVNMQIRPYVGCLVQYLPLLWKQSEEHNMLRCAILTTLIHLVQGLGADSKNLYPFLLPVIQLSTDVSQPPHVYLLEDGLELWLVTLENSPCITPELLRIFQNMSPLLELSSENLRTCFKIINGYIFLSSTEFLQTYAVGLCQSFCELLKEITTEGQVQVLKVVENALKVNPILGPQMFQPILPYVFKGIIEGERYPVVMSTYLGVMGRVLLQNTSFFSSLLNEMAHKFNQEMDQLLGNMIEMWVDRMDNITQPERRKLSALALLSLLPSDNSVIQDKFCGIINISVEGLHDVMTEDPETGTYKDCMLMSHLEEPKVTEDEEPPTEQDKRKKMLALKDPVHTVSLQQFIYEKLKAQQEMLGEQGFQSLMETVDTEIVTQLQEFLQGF
inactive: [1] 0.037 | crizotinib 0 | [2] -0.015 | [3] -0.082 | duvelisib 0.041 | gandotinib -0.076 | tozasertib 0.025 | [4] 0.007 | doramapimod -0.028 | ispinesib 0.051

MAD2L1 (UniProt Q13257)
inactive: [1] 0.02 | crizotinib -0.076 | [2] 0.092 | [3] -0.004 | duvelisib 0.024 | gandotinib -0.139 | tozasertib 0.101 | [4] 0.037 | doramapimod 0.034 | ispinesib -0.023

MELK (UniProt Q14680)
inactive: [1] 0.109 | crizotinib -0.128 | [2] -0.099 | [3] 0.054 | duvelisib -0.063 | gandotinib -0.046 | tozasertib -0.087 | [4] -0.047 | doramapimod -0.011

MFSD11 (UniProt O43934)
active: crizotinib -0.683
inactive: [1] -0.098 | [2] -0.223 | [3] 0.074 | duvelisib 0.03 | gandotinib 0.036 | tozasertib -0.109 | [4] -0.063 | doramapimod 0.008

IK (UniProt Q13123)
inactive: [1] -0.041 | crizotinib 0.021 | [2] -0.037 | [3] 0.186 | duvelisib 0.034 | gandotinib 0.022 | tozasertib 0.05 | [4] -0.007 | doramapimod 0.016 | ispinesib 0.065

MCUR1 (UniProt Q96AQ8)
inactive: [1] 0.041 | crizotinib 0.082 | [2] 0.1 | [3] 0.044 | duvelisib 0.06 | gandotinib -0.021 | tozasertib 0.043 | [4] -0.017 | doramapimod -0.002 | ispinesib 0.255

KIF21A isoform 4 (UniProt Q7Z4S6)
inactive: [1] 0.092 | crizotinib -0.039 | [2] 0.027 | [3] 0.207 | duvelisib 0.055 | gandotinib -0.001 | tozasertib 0.021 | [4] 0.044 | doramapimod 0.047 | ispinesib -0.153

LDAH isoform 2 (UniProt Q9H6V9)
inactive: [1] 0.052 | [2] 0.064 | [3] -0.035 | duvelisib 0.001 | gandotinib -0.001 | tozasertib -0.047 | [4] 0.204 | doramapimod 0.019
active: crizotinib -0.308 | ispinesib -0.438

KIF3B (UniProt O15066)
inactive: [1] -0.004 | crizotinib -0.018 | [2] 0.054 | [3] 0.03 | duvelisib 0.05 | gandotinib -0.199 | tozasertib -0.051 | [4] -0.023 | doramapimod 0.076 | ispinesib 0.04

LUC7L3 (UniProt O95232)
active: [3] -0.219
inactive: [1] -0.001 | crizotinib -0.045 | [2] -0.022 | duvelisib -0.001 | gandotinib 0.065 | tozasertib 0.011 | [4] 0.02 | doramapimod 0 | ispinesib 0.099

MAP4 (UniProt P27816)
inactive: [1] -0.004 | crizotinib 0.012 | [2] -0.025 | [3] -0.035 | duvelisib -0.03 | gandotinib 0.006 | tozasertib -0.023 | [4] -0.051 | doramapimod 0.008 | ispinesib -0.014

LGALS8 isoform 2 (UniProt O00214)
inactive: [1] -0.002 | crizotinib -0.023 | [2] -0.255 | [3] 0.323 | duvelisib -0.223 | gandotinib -0.144 | tozasertib 0.016 | [4] 0.204 | doramapimod 0.146

KIF13A (UniProt Q9H1H9)
active: gandotinib -0.384
inactive: [1] 0.018 | crizotinib 0.058 | [2] 0.112 | [3] 0.072 | duvelisib 0.034 | tozasertib 0.065 | [4] -0.009 | doramapimod -0.011 | ispinesib -0.003

ILKAP (UniProt Q9H0C8)
inactive: [1] 0.008 | crizotinib 0.064 | [2] 0.174 | [3] -0.054 | duvelisib 0.041 | gandotinib -0.061 | tozasertib 0 | [4] 0.085 | doramapimod -0.055 | ispinesib 0.05

MIER1 isoform 12 (UniProt Q8N108)
inactive: [1] 0.009 | crizotinib -0.027 | [2] 0.035 | [3] -0.034 | duvelisib -0.012 | gandotinib -0.004 | tozasertib -0.021 | [4] 0.035 | doramapimod 0.026 | ispinesib -0.029

IGF2R (UniProt P11717)
Chain of UniProt P11717 (P11717 whole entry, looked up): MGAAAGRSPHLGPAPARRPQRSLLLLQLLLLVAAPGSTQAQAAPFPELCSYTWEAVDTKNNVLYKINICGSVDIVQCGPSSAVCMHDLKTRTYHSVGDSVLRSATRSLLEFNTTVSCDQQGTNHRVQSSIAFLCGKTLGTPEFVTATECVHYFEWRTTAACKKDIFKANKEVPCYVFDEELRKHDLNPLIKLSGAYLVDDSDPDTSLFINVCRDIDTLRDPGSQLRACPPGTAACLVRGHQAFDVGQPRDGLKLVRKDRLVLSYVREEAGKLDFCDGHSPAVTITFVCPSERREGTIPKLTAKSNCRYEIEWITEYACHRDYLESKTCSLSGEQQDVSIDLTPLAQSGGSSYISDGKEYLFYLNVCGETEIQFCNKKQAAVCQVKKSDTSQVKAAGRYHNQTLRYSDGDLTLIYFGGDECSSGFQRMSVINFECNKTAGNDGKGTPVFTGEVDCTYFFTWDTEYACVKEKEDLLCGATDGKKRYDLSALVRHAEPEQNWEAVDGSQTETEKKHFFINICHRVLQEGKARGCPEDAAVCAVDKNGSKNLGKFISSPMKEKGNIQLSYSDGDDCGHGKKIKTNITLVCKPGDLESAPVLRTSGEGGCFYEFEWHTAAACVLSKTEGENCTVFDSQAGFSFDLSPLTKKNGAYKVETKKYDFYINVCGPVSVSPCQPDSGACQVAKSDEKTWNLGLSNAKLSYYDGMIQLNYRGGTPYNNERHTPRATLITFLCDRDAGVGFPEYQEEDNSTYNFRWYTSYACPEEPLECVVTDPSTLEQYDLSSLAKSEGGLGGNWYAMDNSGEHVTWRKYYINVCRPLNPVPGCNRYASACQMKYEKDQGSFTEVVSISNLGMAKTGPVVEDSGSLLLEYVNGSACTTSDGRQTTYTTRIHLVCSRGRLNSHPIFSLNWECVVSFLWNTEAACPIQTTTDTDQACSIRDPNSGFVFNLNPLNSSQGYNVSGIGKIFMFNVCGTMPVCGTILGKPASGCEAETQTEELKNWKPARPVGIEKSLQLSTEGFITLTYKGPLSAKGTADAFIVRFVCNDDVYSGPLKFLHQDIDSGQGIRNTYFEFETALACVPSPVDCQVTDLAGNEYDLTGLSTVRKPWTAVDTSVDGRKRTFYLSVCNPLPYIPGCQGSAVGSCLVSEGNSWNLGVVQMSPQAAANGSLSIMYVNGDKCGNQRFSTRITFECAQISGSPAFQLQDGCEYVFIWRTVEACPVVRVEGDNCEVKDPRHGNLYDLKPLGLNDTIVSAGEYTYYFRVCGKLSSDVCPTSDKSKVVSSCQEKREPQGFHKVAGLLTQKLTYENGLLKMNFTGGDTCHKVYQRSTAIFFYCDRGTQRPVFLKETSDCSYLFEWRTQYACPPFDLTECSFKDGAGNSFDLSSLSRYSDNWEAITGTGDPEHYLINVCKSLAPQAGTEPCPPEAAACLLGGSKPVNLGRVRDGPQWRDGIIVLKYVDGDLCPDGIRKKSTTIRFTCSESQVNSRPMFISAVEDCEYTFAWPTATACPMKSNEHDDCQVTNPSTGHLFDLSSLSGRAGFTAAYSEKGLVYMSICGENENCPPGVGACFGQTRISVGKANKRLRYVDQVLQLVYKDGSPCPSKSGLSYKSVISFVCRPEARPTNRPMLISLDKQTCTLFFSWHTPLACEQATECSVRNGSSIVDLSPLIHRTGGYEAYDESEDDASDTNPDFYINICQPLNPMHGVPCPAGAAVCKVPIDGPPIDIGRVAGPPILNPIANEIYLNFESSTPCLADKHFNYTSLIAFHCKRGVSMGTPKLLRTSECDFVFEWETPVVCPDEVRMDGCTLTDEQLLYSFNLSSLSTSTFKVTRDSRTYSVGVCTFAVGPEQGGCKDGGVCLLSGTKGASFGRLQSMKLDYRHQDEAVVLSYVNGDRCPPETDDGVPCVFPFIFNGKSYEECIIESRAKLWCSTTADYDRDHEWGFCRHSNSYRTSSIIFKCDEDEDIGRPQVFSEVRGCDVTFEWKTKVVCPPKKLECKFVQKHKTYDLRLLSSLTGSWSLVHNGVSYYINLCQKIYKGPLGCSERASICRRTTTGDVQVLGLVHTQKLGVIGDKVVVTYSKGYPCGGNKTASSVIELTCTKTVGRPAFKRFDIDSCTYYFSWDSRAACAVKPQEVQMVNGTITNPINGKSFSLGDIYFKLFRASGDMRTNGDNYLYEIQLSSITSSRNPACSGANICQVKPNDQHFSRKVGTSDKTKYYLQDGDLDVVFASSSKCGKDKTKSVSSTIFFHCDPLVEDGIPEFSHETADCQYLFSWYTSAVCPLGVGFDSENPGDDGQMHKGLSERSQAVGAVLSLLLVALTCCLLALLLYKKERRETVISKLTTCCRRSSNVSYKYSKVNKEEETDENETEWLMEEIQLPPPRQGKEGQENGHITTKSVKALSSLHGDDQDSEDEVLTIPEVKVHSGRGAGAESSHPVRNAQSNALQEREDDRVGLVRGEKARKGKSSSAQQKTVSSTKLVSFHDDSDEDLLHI
active: crizotinib -0.871
inactive: [1] 0.031 | [2] -0.035 | [3] -0.035 | duvelisib 0.048 | gandotinib 0.017 | tozasertib 0.025 | [4] 0.019 | doramapimod -0.01 | ispinesib -0.115

LYN (UniProt P07948)
inactive: [1] -0.023 | crizotinib -0.142 | [2] -0.101 | [3] -0.01 | duvelisib 0.118 | gandotinib -0.015 | tozasertib -0.085 | [4] 0.132 | doramapimod 0.065 | ispinesib -0.094

KDELR2 (UniProt P33947)
Chain of UniProt P33947 (P33947 whole entry, looked up): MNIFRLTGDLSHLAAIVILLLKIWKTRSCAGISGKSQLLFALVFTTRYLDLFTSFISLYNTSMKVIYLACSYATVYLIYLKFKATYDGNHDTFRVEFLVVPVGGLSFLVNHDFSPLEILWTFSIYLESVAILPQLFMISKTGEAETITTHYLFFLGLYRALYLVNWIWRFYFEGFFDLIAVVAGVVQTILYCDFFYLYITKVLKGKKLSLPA
inactive: [1] 0.056 | crizotinib 0.035 | [2] 0.205 | [3] -0.096 | duvelisib 0.099 | gandotinib -0.107 | tozasertib -0.027 | [4] -0.007 | doramapimod 0.016 | ispinesib 0.016

JMJD6 isoform 3 (UniProt Q6NYC1)
inactive: [1] -0.037 | crizotinib 0.046 | [2] 0.046 | [3] -0.034 | duvelisib 0.002 | gandotinib -0.147 | tozasertib 0.024 | [4] 0.029 | doramapimod 0.005 | ispinesib 0.039

MAIP1 (UniProt Q8WWC4)
Chain of UniProt Q8WWC4 (Q8WWC4 whole entry, looked up): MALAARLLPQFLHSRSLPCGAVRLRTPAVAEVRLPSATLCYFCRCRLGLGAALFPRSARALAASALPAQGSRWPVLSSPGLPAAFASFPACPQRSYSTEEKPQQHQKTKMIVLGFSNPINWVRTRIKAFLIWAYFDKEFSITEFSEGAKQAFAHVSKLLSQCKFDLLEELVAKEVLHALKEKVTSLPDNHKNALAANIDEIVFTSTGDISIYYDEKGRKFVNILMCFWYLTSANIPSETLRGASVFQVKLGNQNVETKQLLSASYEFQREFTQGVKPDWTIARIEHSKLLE
inactive: [1] 0.071 | crizotinib -0.114 | [2] 0.062 | [3] -0.072 | duvelisib 0.025 | gandotinib -0.025 | tozasertib 0.027 | [4] -0.005 | doramapimod -0.008 | ispinesib -0.21

MAP3K20 (UniProt Q9NYL2)
inactive: [1] -0.003 | crizotinib -0.01 | [2] -0.065 | [3] 0.059 | duvelisib -0.022 | gandotinib -0.025 | tozasertib 0.002 | [4] 0.053 | doramapimod -0.072 | ispinesib -0.141

MIEF1 (UniProt Q9NQG6)
inactive: [1] 0.088 | [2] -0.005 | [3] -0.046 | duvelisib 0.096 | gandotinib 0.095 | tozasertib -0.038 | [4] 0.065 | doramapimod 0.007
active: crizotinib -0.31 | ispinesib -0.489
